Data taken from PubChem BioAssay (NCATS).
Values joined by “and” are separate entries in the source; they are usually repeats but may differ in a detail not shown here. Equal entries are not always repeated. Results filed as inconclusive are left out. A call without a number means that no potency is given here. Active and inactive are the calls of the source. Unless noted, the call rests on the fitted dose curve; in most records, active means well fitted curve in the direction sought with a large enough effect; inconclusive means small, poorly fitted or top-dose-only effect, or another doubt; inactive means no such curve, though single readings can be large; an effect the other way counts as inactive or inconclusive.

Columns and labels:
[1] = target: Cytochrome P450 3A4 (Homo sapiens) (UniProt P08684); experiment: qHTS Assay for Inhibitors and Substrates of Cytochrome P450 3A4 (AID 884); further: nearly all actives have a fitted effect of over 50% in size; further: potency means the concentration at half of the fitted maximal effect
Summary of the method: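 Luminescent readout of luciferin produced by CYP3A4 (20 nM) dealkylation of Luciferin-PPXE, 25 uM (its KM). NADPH-driven reaction ran 60 min at RT after 10 min compound preincubation; data scaled to 57 uM ketoconazole as 100% inhibition.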

[2] = Confirmation and Secondary Assay for Modulators of Hemoglobin Beta Chain Splicing at IVS2 654 locus (AID 910);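 further: HeLa cells stably carrying EGFP split by mutant beta-globin IVS2-654 intron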
Summary of the method: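 Readout: per-well total peak green fluorescence (488 nm ex, 500–520 nm em) from objects 5–250 µm, reflecting correct splicing of an EGFP-654 reporter. Compounds were applied for 2 days at 37 °C to overnight-plated HeLa EGFP-654 cells; controls were DMSO and 500 nM IVS2-654 PNA.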

[3] = Confirmation and Secondary Assay for Modulators of Hemoglobin Beta Chain Splicing at IVS2 705 locus (AID 930);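 further: HeLa cells stably expressing the EGFP-705 splicing reporter; GFP fluorescence per well restored by corrected splicing of the IVS2-705 intron in EGFP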
Summary of the method: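 Read-out: total peak GFP fluorescence per well (488 nm excitation, 500-520 nm emission) by laser-scanning cytometry. Cells: HeLa EGFP-705 splicing reporter, 2 days compound exposure in Optimem/2% FCS.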

[4] = qHTS Assay for Lipid Storage Modulators (AID 1519; calls by dose curve); conditions: Drosophila S3 cells, BODIPY lipid droplet/cell ratio, laser cytometry, cells loaded with oleic acid; for activity change, negative = inhibition: at 57.5 µM (top of the series)
Summary of the method: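 Cells seeded at 5,000 per well were treated with compounds over a concentration series and loaded with oleic acid (400 uM, as added). Lipid droplet fluorescence (488 nm excitation, 500-530 nm channel) was read by laser-scanning cytometry and normalized to 20 uM Triacsin C.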

[5] = target: Ubiquitin carboxyl-terminal hydrolase 1 (Homo sapiens) (UniProt O94782); experiment: Inhibitors of USP1/UAF1: Pilot qHTS (AID 504865);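 further: rhodamine fluorescence freed from ubiquitin-rhodamine substrate followed over time; top concentration of the series differs between compounds; nearly all actives have a fitted effect of over 35% in size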
Summary of the method: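 Deubiquitinase activity followed as kinetic rhodamine fluorescence release from 150 nM Ub-Rho. 1 nM USP1/UAF1 with compound, after 15 min room-temperature preincubation, in HEPES pH 7.8 buffer containing TCEP, EDTA, BSA and Tween-20.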

[6] = target: Cytochrome P450 3A4 (Homo sapiens) (UniProt P08684); experiment: qHTS Assay for Activators of Cytochrome P450 3A4 (AID 885); further: nearly all actives have a fitted effect of over 65% in size; further: potency means the concentration at half of the fitted maximal effect
Summary of the method: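 Using 20nM recombinant human CYP3A4 in potassium phosphate (200mM), substrate Luciferin-PPXE at 25uM, luminescent luciferin detection followed a 60-min RT NADPH reaction; data scaled to 57 uM ketoconazole.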

[7] = measured here: cell count channel max response
[8] = measured here: lipid channel max response

Ubiquitin carboxyl-terminal hydrolase 1 (Homo sapiens), sequence (O94782 whole entry, looked up): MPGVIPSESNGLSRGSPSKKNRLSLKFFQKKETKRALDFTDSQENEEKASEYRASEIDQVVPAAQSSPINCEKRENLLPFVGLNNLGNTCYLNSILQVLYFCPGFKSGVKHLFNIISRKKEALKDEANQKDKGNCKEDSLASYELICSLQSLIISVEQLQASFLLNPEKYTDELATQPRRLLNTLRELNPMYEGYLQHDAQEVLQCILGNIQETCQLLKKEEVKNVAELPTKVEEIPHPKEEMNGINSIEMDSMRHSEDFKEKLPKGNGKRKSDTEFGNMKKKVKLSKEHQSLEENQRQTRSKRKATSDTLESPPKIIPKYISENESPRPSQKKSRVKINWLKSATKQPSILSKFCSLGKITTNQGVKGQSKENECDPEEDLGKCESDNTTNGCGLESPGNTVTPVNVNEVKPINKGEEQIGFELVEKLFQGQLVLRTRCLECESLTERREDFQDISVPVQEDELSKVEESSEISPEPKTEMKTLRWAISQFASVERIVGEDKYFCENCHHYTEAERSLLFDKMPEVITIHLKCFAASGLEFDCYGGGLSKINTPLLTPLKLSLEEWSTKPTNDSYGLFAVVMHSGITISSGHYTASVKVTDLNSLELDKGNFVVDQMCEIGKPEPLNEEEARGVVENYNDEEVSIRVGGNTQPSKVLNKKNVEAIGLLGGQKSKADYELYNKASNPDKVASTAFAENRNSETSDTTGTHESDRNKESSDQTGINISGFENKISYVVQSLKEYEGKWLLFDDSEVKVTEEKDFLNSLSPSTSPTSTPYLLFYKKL
Cytochrome P450 3A4 (Homo sapiens), sequence (P08684 whole entry, looked up): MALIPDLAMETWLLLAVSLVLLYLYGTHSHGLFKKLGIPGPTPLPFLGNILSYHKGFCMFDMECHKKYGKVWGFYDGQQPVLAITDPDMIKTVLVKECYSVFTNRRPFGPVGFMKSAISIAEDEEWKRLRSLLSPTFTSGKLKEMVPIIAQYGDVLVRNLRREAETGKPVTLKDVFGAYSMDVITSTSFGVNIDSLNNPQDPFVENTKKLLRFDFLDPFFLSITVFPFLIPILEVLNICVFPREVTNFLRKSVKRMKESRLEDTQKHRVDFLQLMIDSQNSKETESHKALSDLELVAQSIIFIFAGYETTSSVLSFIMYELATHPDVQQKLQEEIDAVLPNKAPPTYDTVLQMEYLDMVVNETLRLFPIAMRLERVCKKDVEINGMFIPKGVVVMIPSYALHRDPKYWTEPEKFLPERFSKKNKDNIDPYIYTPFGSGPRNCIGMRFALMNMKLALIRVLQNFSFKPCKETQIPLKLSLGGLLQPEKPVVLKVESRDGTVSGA

SMILES | Potency [1] | Potency [2] | Potency [3] | activity change, negative = inhibition [4] | max response [4, 7] | max response [4, 8] | Potency [5] | Potency [6]
[N-]=[N+]=NCC1OC(n2cnc3c(=O)[nH]c(N)nc32)C(O)C1O (centres undefined) | inactive | inactive | inactive | 4.07% (inactive) | 12.7% | 19.1% | inactive | 
CCOC(=O)c1c(C)cc(O)cc1O | 25.1 µM (active) | inactive | inactive | 13% (inactive) | -2.16% | 14.3% | inactive | inactive
COc1c(OC)c2occc2c2oc(=O)ccc12 | 10 µM (active) | inactive | inactive | 12.4% (inactive) | 0.397% | 12.4% | inactive | inactive
CC(=O)OC1CC(O)C(C)(C)C2CC(OC(C)=O)[C@]3(C)C(CC[C@@]4(C)C(c5ccoc5)OC(=O)C5OC534)[C@]12C (some centres undefined) | 2.51 µM (active) | inactive | inactive | 4.32% (inactive) | 12.6% | 20.3% | inactive | inactive
COc1cc(OC)c2c(=O)c(OC)c(-c3ccc(OC)c(OC)c3)oc2c1 | 1.26 µM (active) | inactive | inactive | 1.54% (inactive) | 14.1% | 15.7% | inactive | inactive
O=c1[nH]cnc2c1nc(Cl)n2C1OC(CO)C(O)C1O (centres undefined) | inactive | inactive | inactive | 3.67% (inactive) | 5.38% | 10.4% | inactive | 
O=c1cc(-c2ccc(O)c(O)c2)oc2ccccc12 | 15.8 µM (active) | inactive | inactive | 2.38% (inactive) | -4.12% | 2.75% | inactive | inactive
COc1ccc2c(c1)OCC(Cc1ccc(OC)c(O)c1)C2=O (centres undefined) | 25.1 µM (active) | inactive | inactive | 6.62% (inactive) | 3.51% | 13% | inactive | inactive
COc1ccc2c(c1)[C@]1(C)CCC(=O)C[C@H]1CC2 | 3.16 µM (active) | inactive | inactive | 8.23% (inactive) | -1.73% | 6.33% | inactive | inactive
C#CCCCCCCCCCCCC(=O)CC(O)COC(C)=O (centres undefined) | inactive | inactive | inactive | 3.5% (inactive) | 13.4% | 17.1% | inactive | 
CC1(C)CC2/C(CO)=C/C=C/[C@](C)(O)CC[C@]21O (some centres undefined) | 15.8 µM (active) | inactive | inactive | 4.24% (inactive) | 22.8% | 29.9% | inactive | inactive
Nc1nc2c(ncn2C2OC(CO)CC2O)c(=O)[nH]1 (centres undefined) | inactive | inactive | inactive | 6.37% (inactive) | 3.55% | 10.6% | inactive | 
CS(=O)(=O)CCCCN=C=S | inactive | inactive | inactive | -15.3% (inactive) | -1.15% | -18% | inactive | 
C[C@]12CCC3c4ccc(O)cc4CCC3C1CC(O)C2O (some centres undefined) | inactive | inactive | inactive | -4.9% (inactive) | 6.91% | 3.96% | inactive | 
C=C1C2CC[C@@]3(C)C(c4ccoc4)OC(=O)C[C@@]13OC1CC(=O)C(C)(C)C(CC(=O)OC)[C@]12C (some centres undefined) | 5.01 µM (active) | inactive | inactive | 0.233% (inactive) | -7.73% | -5.31% | inactive | inactive
CC1CC[C@@]23CCC4(C)[C@@]5(C)CCC6C(C)(C)C(O)CC[C@@]6(C)C5C=C[C@@]4(OC2=O)C3C1C (some centres undefined) | 5.01 µM (active) | inactive | inactive | 1.82% (inactive) | 9.51% | 12.3% | inactive | inactive
C/C=C(/C)C(=O)OC1Cc2c(ccc3ccc(=O)oc23)OC1(C)C (centres undefined) | inactive | inactive | inactive | 2.21% (inactive) | 9.88% | 14.5% | inactive | 15.8 µM (active)
NC(=O)NCC(N)C(=O)O (centres undefined) | inactive | inactive | inactive | 2.49% (inactive) | 3.72% | 6.05% | inactive | 
Cc1cc(O)cc(O)c1C(=O)O | 25.1 µM (active) | inactive | inactive | 4.63% (inactive) | 10.6% | 18.2% | inactive | inactive
COC1C[C@@H](O[C@@H]2C(C)C(=O)OC(C)C(C)C(O)C(C)C(=O)[C@@]3(CO3)CC(C)C(OC3OC(C)CC(N(C)C)C3O)C2C)OC(C)[C@@H]1O (some centres undefined) | 6.31 µM (active) | inactive | inactive | 4.89% (inactive) | 4.4% | 11% | inactive | inactive
CNc1ccccc1C(=O)N1CCc2c([nH]c3ccccc23)C1=O | 1 µM (active) | inactive | inactive | 8.02% (inactive) | 12.5% | 25.5% | inactive | inactive
Cc1cc(=O)c2c(O)cc(O)c(C)c2o1 | 25.1 µM (active) | inactive | inactive | 14% (inactive) | 5.24% | 21.1% | inactive | inactive
Nc1ncnc2[nH]c(=O)[nH]c12 | inactive | inactive | inactive | 4.6% (inactive) | 1.75% | 6.43% | inactive | 

SMILES | Potency [1] | Potency [2] | Potency [3] | activity change, negative = inhibition [4] | max response [4, 7] | max response [4, 8] | Potency [5] | Potency [6]
CC(=O)OC1CC(OC(C)=O)[C@]2(C)C(CC(=O)[C@]3(C)C2CC[C@@]2(C)C(c4ccoc4)OC(=O)C4O[C@@]423)C1(C)C (some centres undefined) | 20 µM (active) | inactive | inactive | 4.36% (inactive) | 11.4% | 20.9% | inactive | inactive
OC/C=C/c1ccc(O)c(O)c1 | 15.8 µM (active) | inactive | inactive | 8.76% (inactive) | 13.5% | 23.8% | inactive | inactive
COc1ccc2c(c1)OCC(Cc1ccc(OC)c(OC)c1)C2O (centres undefined) | 7.94 µM (active) and 12.6 µM (active) | inactive | inactive | 6.38% (inactive) | 8.42% | 15.9% | inactive | inactive
COC(=O)CC1C(C)(C)C(OC(C)=O)C2CC3C4CC(=O)OC(c5ccoc5)[C@]4(C)CCC3[C@@]1(C)C2=O (some centres undefined) | 0.631 µM (active) | inactive | inactive | -20.8% (inactive) | 1.85% | -17.5% | inactive | inactive
CC(C)(O)CCC(O)[C@@](C)(O)C1CC[C@]2(O)C3=CC(=O)C4CC(O)C(O)C[C@]4(C)C3CC[C@]12C (some centres undefined) | inactive | inactive | inactive | 2.72% (inactive) | -2.83% | 0.37% | inactive | 
CCN(CC)Cc1ccc(Nc2ccnc3cc(Cl)ccc23)cc1O | inactive | inactive | inactive | -0.352% (inactive) | 18.7% | 21.7% | inactive | 7.94 µM (active)
CC(=O)OC1CC[C@]2(C)C(=CCC3C4CCC(C(C)CCCC(C)C)[C@]4(C)CCC32)C1 (some centres undefined) | inactive | inactive | inactive | 5.26% (inactive) | 9.32% | 13.2% | inactive | 
CC(C)/C(O)=C1/C(=O)OC(c2ccoc2)[C@@]2(C)C(O)C(O)[C@@]34OC5(C)OC67CC(C)(C(O)[C@@]6(O)C(O)[C@@]3(O5)C12)C(CC(=O)O)[C@@]74C (some centres undefined) | 12.6 µM (active) | inactive | inactive | 0.873% (inactive) | -1.97% | 0.302% | inactive | inactive
COc1ccc(-c2c(O)c3c(OC)c4c(cc3oc2=O)OC(C)(C)C=C4)cc1 | 6.31 µM (active) | inactive | inactive | -13.4% (inactive) | -5.03% | -5.79% | inactive | inactive
COc1cccc2c1CCC1CC(=O)CC[C@@]21C (some centres undefined) | 15.8 µM (active) | inactive | inactive | 4.57% (inactive) | -12.9% | -5.49% | inactive | inactive
CCCCCC(=O)Cc1cc(O)cc(O)c1C(=O)Oc1cc(CC(=O)CCCCC)c(C(=O)O)c(OC)c1 | 15.8 µM (active) | inactive | inactive | 4.27% (inactive) | 7.66% | 16.1% | inactive | inactive
CC(=O)Oc1cc(-c2coc3cc(OC(C)=O)c(OC(C)=O)c(OC(C)=O)c3c2=O)cc(OC(C)=O)c1OC(C)=O | inactive | inactive | inactive | 13.7% (inactive) | 12.1% | 28.6% | inactive | 
C=C1CCC(C2CC(=O)OC2=O)C(=O)CCC2C1CC2(C)C (centres undefined) | inactive | inactive | inactive | 4.44% (inactive) | 19.1% | 26.1% | inactive | 
Nc1nc2[nH]c(=O)c(=O)[nH]c2c(=O)[nH]1 | inactive | inactive | inactive | 4.12% (inactive) | 1.82% | 6.32% | inactive | 
CC1=CC2C(C(C)C)CCC(C)(O)C2CC1 (centres undefined) | inactive | inactive | inactive | -0.741% (inactive) | -7.33% | -6.55% | inactive | 
Nc1nc2c(nc(Cl)n2C2OC(CO)C(O)C2O)c(=O)[nH]1 (centres undefined) | inactive | inactive | inactive | 3.5% (inactive) | 20% | 24.4% | inactive | 
CC1CCC2(OC1)OC1CC3C4CC[C@@H]5CC(O)CC[C@@]5(C)C4CC(=O)[C@]3(C)C1C2C (some centres undefined) | inactive | inactive | inactive | 9.56% (inactive) | 0.354% | 13.1% | inactive | 
Cc1c(O)cc(O)c2c(=O)c(-c3ccc(O)cc3)coc12 | inactive | inactive | inactive | 8.55% (inactive) | 16.6% | 28% | inactive | 
COc1cc2c(cc1O)C(Cc1ccc(O)cc1)[N+](C)(C)CC2 (centres undefined) | inactive | inactive | inactive | 12.6% (inactive) | 6.75% | 22.8% | inactive | 
CNC1C(O)C(O)C(CO)O[C@H]1OC1C(O[C@@H]2C(O)C(O)[C@@H](N=C(N)N)C(O)C2N=C(N)N)OC(C)[C@]1(O)C=O (some centres undefined) | inactive | inactive | inactive | 11.1% (inactive) | 10.8% | 24.1% | inactive | 
O=c1ccn(C2OC(COP(=O)(O)OP(=O)(O)OP(=O)(O)O)C(O)C2O)c(=O)[nH]1 (centres undefined) | inactive | inactive | inactive | 6.49% (inactive) | 21.5% | 29.6% | inactive | 
C=C(C)C1(O)OC(=O)C=C1OC (centres undefined) | inactive | inactive | inactive | -0.62% (inactive) | -1.24% | -2.01% | inactive | 
